Reference: the supplement of paper PMC3545927
The other results are listed elsewhere or left out. No count for the full screen is at hand.

Biological target: furin, P09958
Assay: furin cleavage Z-score vs untreated control; higher = more cleavage, active = 3.5 or more, inactive = 1 or less, 8 variable residues between constant flanks
Method in brief: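 Sequencing of released DNA, tagged with adapters by PCR, gave read counts used as abundance. That DNA was freed when purified furin cut N-terminally bead-bound 8-mer peptides fused to a cDNA oligonucleotide, in 0.01 ml reactions at 1:10 enzyme:substrate in 50 mM HEPES pH 7.5 with CaCl2 and NaCl, lasting 7.5, 15 or 30 min. The cleavage Z-score was the lowess-adjusted log count versus furin-free reactions, scaled by median absolute deviation.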

Sequence of furin, P09958 (P09958 whole entry): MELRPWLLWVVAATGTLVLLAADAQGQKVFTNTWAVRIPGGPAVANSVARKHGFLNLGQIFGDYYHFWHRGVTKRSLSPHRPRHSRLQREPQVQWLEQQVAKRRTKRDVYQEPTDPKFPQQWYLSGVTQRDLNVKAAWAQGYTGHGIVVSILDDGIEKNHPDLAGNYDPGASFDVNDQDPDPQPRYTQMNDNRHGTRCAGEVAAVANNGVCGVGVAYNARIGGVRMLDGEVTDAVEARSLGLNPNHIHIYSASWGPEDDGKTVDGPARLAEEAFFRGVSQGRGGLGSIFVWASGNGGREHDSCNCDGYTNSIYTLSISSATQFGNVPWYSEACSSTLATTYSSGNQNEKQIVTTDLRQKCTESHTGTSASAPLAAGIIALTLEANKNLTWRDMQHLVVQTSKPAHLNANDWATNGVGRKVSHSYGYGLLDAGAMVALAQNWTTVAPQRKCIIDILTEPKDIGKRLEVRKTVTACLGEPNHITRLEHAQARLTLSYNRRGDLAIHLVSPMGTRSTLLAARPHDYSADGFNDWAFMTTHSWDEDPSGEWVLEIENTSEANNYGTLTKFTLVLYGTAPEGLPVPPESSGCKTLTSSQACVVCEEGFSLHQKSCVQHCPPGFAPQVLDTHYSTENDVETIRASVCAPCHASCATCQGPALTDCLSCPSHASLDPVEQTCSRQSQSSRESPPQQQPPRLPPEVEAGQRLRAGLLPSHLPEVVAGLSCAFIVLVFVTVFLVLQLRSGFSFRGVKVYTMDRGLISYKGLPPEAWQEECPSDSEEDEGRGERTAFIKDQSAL

Sequence | furin cleavage Z-score (7.5 min) | furin cleavage Z-score (15 min) | furin cleavage Z-score (30 min)
CAMEECSAHLAGNASASA [HC1723] | 1.16 | 1.94 | 0.224 (inactive)
CAANHDSPDAAGNASASA [HC1269] | -0.381 (inactive) | 0.0398 (inactive) | -1.93 (inactive)
CAEVVTWTWVAGNASASA [HC147] | 0.828 (inactive) | 0.782 (inactive) | -0.799 (inactive)
CAAEGWWARSAGNASASA [FS-394] | 0.0718 (inactive) | 0.063 (inactive) | -0.127 (inactive)
CAKQRRLPRSAGNASASA [FS-678] | 5.31 (active) | 3.74 (active) | 3.02
CAESSRLLRSAGNASASA [FS-994] | -0.56 (inactive) | -0.471 (inactive) | -0.146 (inactive)
CAESRRLPRSAGNASASA [FS-1321] | 4.7 (active) | 3.1 | 2.83
CAAPARWPRSAGNASASA [FS-974] | 8.41 (active) | 5.86 (active) | 6.73 (active)
CAAPQRLPRSAGNASASA [FS-1305] | 5.56 (active) | 4.41 (active) | 3.78 (active)
CANLGRLYRSAGNASASA [FS-1546] | 1.72 | 0.0213 (inactive) | 0.362 (inactive)
CATPGCVPCVAGNASASA [HC272] | -0.91 (inactive) | 0.456 (inactive) | 0.199 (inactive)
CAHHQRPKRYAGNASASA [FS-792] | 8.28 (active) | 9.17 (active) | 7.59 (active)
CAILNRPKRYAGNASASA [FS-666] | 4.17 (active) | 4.91 (active) | 4.53 (active)
CATWAQPGYPAGNASASA [HC198] | -0.244 (inactive) | 0.873 (inactive) | -0.438 (inactive)
CAWWARSVGGAGNASASA [FS-2116] | 0.297 (inactive) | 0.813 (inactive) | 1.73
CAEVVTSTMVAGNASASA [HC2226] | 1.1 | 0.363 (inactive) | 1.25
CARNKRDTMVAGNASASA [FS-1862] | 12.3 (active) | 13.2 (active) | 10.9 (active)
CARNKKSKMDAGNASASA [FS-2497] | -0.56 (inactive) | -0.669 (inactive) | -0.939 (inactive)
CARNKRPTFLAGNASASA [FS-3008] | -0.0512 (inactive) | 0.819 (inactive) | -0.221 (inactive)
CARNKKSIAVAGNASASA [FS-2434] | -0.82 (inactive) | 0.605 (inactive) | 1.7
CARNKRFYGGAGNASASA [FS-1910] | 0.307 (inactive) | 0.312 (inactive) | 2.91
CARNKKQNSQAGNASASA [FS-2282] | 1.09 | -0.5 (inactive) | -0.768 (inactive)

Sequence | furin cleavage Z-score (7.5 min) | furin cleavage Z-score (15 min) | furin cleavage Z-score (30 min)
CAFRKRSHSKAGNASASA [FS-2120] | -0.356 (inactive) | -1.2 (inactive) | -1.04 (inactive)
CARNKRSKSNAGNASASA [FS-2729] | 7.79 (active) | 9.35 (active) | 7.37 (active)
CARNKRSHSGAGNASASA [FS-1758] | 5.74 (active) | 8.23 (active) | 6.55 (active)
CARNKRSTQIAGNASASA [FS-1911] | 10.5 (active) | 12.3 (active) | 10.9 (active)
CAVFCCSMSYAGNASASA [HC2007] | -1.31 (inactive) | -1.48 (inactive) | -0.762 (inactive)
CAPTPCSGSWAGNASASA [HC1839] | -0.934 (inactive) | -0.739 (inactive) | -1.08 (inactive)
CACRPLTDFDAGNASASA [HC390] | -1.1 (inactive) | 0.259 (inactive) | -1.94 (inactive)
CANVPCHRPSAGNASASA [HC2321] | 0.0675 (inactive) | 0.859 (inactive) | 1.03
CALNTGWLAGAGNASASA [HC377] | -0.173 (inactive) | -0.464 (inactive) | 0.636 (inactive)
CASTPCSAKLAGNASASA [HC2554] | 0.275 (inactive) | 1.72 | 1.78
CANAASLAGTAGNASASA [HC538] | 0.915 (inactive) | 0.0856 (inactive) | 0.369 (inactive)
CAVIVGRVVLAGNASASA [HC1001] | -0.946 (inactive) | -1.25 (inactive) | -0.791 (inactive)
CALRRRCQRDAGNASASA [FS-459] | 9.61 (active) | 9.12 (active) | 7.39 (active)
CALRRVLRRDAGNASASA [FS-56] | 4.93 (active) | 4.47 (active) | 5.29 (active)
CAFPNRDQRDAGNASASA [FS-652] | -0.191 (inactive) | -0.415 (inactive) | -0.133 (inactive)
CALRRRGPGKAGNASASA [FS-2124] | -0.105 (inactive) | -1.37 (inactive) | -1.45 (inactive)
CATKRRNQRDAGNASASA [FS-509] | 9.77 (active) | 11 (active) | 8.15 (active)
CALPVWARPDAGNASASA [HC1303] | -0.876 (inactive) | -0.333 (inactive) | -0.285 (inactive)
CAKPMRQQRDAGNASASA [FS-343] | 5.15 (active) | 5.86 (active) | 7.03 (active)
CATTFCSGSWAGNASASA [HC1867] | 0.273 (inactive) | 0.134 (inactive) | -0.205 (inactive)
CALTTSQTLLAGNASASA [HC1061] | -1.15 (inactive) | 0.0331 (inactive) | 0.232 (inactive)
